Screening data as filed in PubChem.
KCNQ2 block = KCNQ2 (rat) channel inhibition. B-score at 10 µM. 310,000 tested, 1.1% active. CHO-K1 KCNQ2, FluxOR thallium flux, 20 min; hits give low values;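 active = fluorescence ratio B-score at most minus 3 library SDs, with starting brightness B-score within 2 library SDs, cut at about -5.5 in these data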
Target sequence (O88943 whole entry, looked up): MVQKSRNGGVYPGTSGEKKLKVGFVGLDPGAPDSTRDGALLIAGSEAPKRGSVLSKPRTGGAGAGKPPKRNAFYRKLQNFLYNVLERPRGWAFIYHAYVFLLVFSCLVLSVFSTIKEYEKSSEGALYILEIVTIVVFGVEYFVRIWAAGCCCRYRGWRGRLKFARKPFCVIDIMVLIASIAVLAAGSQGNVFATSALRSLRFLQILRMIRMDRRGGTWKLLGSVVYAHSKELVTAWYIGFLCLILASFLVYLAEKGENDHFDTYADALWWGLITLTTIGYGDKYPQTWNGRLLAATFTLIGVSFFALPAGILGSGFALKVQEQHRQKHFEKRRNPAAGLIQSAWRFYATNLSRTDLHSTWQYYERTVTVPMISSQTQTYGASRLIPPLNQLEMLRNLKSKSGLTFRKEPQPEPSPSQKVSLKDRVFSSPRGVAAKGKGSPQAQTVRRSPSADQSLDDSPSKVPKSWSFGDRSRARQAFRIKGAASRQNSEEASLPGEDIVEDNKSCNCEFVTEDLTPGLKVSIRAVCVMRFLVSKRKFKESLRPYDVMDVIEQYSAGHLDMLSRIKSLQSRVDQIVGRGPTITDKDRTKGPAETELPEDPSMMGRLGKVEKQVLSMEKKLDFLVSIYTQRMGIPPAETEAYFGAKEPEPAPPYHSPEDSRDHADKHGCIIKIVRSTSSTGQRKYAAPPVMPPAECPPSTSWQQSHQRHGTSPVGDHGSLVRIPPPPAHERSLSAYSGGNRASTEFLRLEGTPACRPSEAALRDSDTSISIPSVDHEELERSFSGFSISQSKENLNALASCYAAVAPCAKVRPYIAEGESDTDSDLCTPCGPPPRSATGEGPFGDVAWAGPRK
KCNQ2 enhance = enhances the rat KCNQ2 potassium channel; B-score at 10 µM; 310,000 tested, 0.54% active; CHO-K1 KCNQ2, FluxOR thallium flux fluorescence; hits give high values;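 active = fluorescence ratio B-score at least 3 SD of library B-scores, with initial fluorescence B-score within 3 of them, cut at about 5.3 in these data; same plate scores as AID 2156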;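 note: B-score of peak minus minimum over baseline fluorescence ratio after K+ and Tl+ stimulus; positive B-score means potentiation of KCNQ2 with more thallium influx and brighter signal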
Numbers stand for hits; – = inactive; · = no result shown. This is a sample that favours compounds with a hit; in the whole collection about 1.6% have one here.

SMILES	KCNQ2 block	KCNQ2 enhance
COC(=O)c1c(-c2ccc(C)cc2)csc1NC(=O)Cc1ccc(OC)c(OC)c1	-6.77	–
O=C(COC(=O)COc1cccc(C(F)(F)F)c1)NC(=O)NC1CCCCC1	–	–
CC(O)(C#CCN1CCCCC1)c1ccccc1 (configuration not stated)	–	–
COc1cc(C)nc(NCc2ccccc2)n1	–	·
COc1ccc(NC(=O)/C(=C\c2cc(OC)c(OC)cc2[N+](=O)[O-])NC(=O)c2ccccc2)cc1	-7.16	–
COc1ccc(OC)c(-c2cc(C(=O)NC3CCCC3)c3ccccc3n2)c1	-6.1	–
N#Cc1ccccc1Sc1ccccc1C(=O)OCC(=O)NC12CC3CC(CC(C3)C1)C2	–	6.31
O=C(CCC(=O)N(CC(=O)NC1CCCC1)Cc1cccs1)Nc1nccs1	–	·
COc1ccccc1NC(=O)COC(=O)/C=C/c1ccccc1[N+](=O)[O-]	–	–
O=C(Oc1c(-c2ccccc2Cl)oc2ccccc2c1=O)c1ccc(Cl)cc1	-6.9	–
O=C(NCc1ccco1)c1ccc(COc2ccccc2[N+](=O)[O-])o1	–	–
CCOC(=O)/C(C)=N/NC(=O)c1ccc([N+](=O)[O-])cc1	–	–
CC(C)(C)c1nc2ccccc2c2nnc(SCC(=O)NCc3ccco3)n12	-6.5	–
CCN1CCN(S(=O)(=O)c2ccc(Cl)c(C(=O)Nc3ccccc3N3CCCC3)c2)CC1	–	·
CCOC(=O)C1=NN(c2ccccc2)C2=NC(C)=C(C(=O)OC)C(c3cccs3)N12 (configuration not stated)	–	·
CC(=O)Sc1nc(-c2ccccc2)[nH]c1S(=O)(=O)c1ccc(C)cc1	-11	–
COc1ccc(NC(=O)CC23CC4CC(CC(C4)C2)C3)cn1	–	18.3
CC(C)CCSc1nc(N2CCOCC2)c2c(c1C#N)CC(C)(C)OC2	-6.54	–
CC(c1ccco1)N(C(=O)COc1ccc(Cl)cc1Cl)c1ccccn1 (configuration not stated)	-10.9	–
COc1ccc2cc(C#N)c(SCC(=O)NNC(=O)Cc3ccccc3)nc2c1	-6.21	–
CN1C(=O)/C(=C/c2ccc(C(=O)Nc3ccc(O)cc3C(=O)O)cc2)SC1=S	–	–
CC(C)(C#CCN1CCCCC1)OCCOC(c1ccccc1)c1ccccc1	-6.1	–
CCC(Oc1ccccc1)C(=O)Nc1ccccc1N1CCCCC1 (configuration not stated)	–	·
CCCOc1ccc(C(=O)CCNC(Cc2c[nH]c3ccccc23)C(=O)O)cc1 (configuration not stated)	-6	–
O=C(NC1CCCC1)C(c1ccccc1)N(Cc1ccc2c(c1)OCO2)C(=O)Cc1cccs1 (configuration not stated)	–	–
SMILES	KCNQ2 block	KCNQ2 enhance
CC(=O)N(c1ccccc1C)C1CCCC1	–	–
C/C=C(/C)C(=O)OC1c2c(ccc3ccc(=O)oc23)OC(C)(C)C1OC(=O)/C(C)=C\C (configuration not stated)	-9.9	–
CCOC(=O)C(C(=O)OCC)N(C#N)c1nc(N(C)C)nc(N(C)C)n1	–	·
CCOC(=O)/C(=C\Nc1ccccc1C(F)(F)F)Sc1ncc(C(F)(F)F)cc1Cl	–	·
COCCCNC(=O)c1ccccc1Oc1ccccc1	–	·
Cc1nc(-c2ccc(F)cc2)c(CC(=O)N(C)CC(=O)Nc2ccc(Br)cc2C)s1	–	·
Cc1nc2ccccc2c(=O)n1-c1cccc(NC(=O)c2cccs2)c1	–	–
COc1ccc(CNC(=O)Nc2cccs2)cc1OC	–	–
C[C@@H]1CCC[C@H](C)N1Cc1nc(Cc2ccccc2Cl)no1	–	·
O=C(Nc1nccs1)c1ncc(Cl)c(Cl)c1Cl	–	·
CC(C)C(=O)N1CCN(c2ccccc2NC(=O)c2cccc(Cl)c2)CC1	-6.6	–
Cc1cccc(NC(=O)C2CCCN(S(=O)(=O)c3ccc4[nH]c(=O)ccc4c3)C2)c1 (configuration not stated)	–	·
NC(=O)N=Nc1c(O)n(Cc2ccccc2)c2ccc(Br)cc12	–	–
CCCOc1ccc(CSC(=N)N)cc1C(=O)OC	–	–
Cc1ccc(C(=O)NCC(c2ccco2)N2CCc3ccccc32)cc1C (configuration not stated)	-6.2	–
CC1(C)C2CCC1(C)C(OC(=O)CNc1ccccc1)C2 (configuration not stated)	–	·
Cc1ccc(C)c(CNC(=O)Nc2ccccc2)c1	–	–
O=C(Nc1ccc(Cl)cc1)ON=C1CCCC1	–	–
COc1ccccc1C1c2ccc3ccccc3c2Oc2ncn(CCN(C)C)c(=N)c21 (configuration not stated)	–	·
